Measurements from PubChem BioAssay AID1490 (National Center for Advancing Translational Sciences (NCATS), 2009).
“And” between values parts separate entries of the source, which are not always exact repeats. Identical values can stand only once. The campaign covered roughly 310,000 compounds. About 11,000 (3.5%) were called active. Not shown: some 4% with an inconclusive outcome. This excerpt belongs to a sample that is enriched for actives. Unmarked numbers belong to inactive results. The call rests on the fitted dose curve; in most records, active means well fitted inhibition curve with a large enough effect; inconclusive means small, poorly fitted or top-dose-only effect, or another doubt; inactive means no such curve, though single readings can be large or run the other way.

Biological target: 4'-phosphopantetheinyl transferase ffp (Bacillus subtilis) (UniProt Q9F4F7)
Test: qHTS Assay for Inhibitors of Bacillus subtilis Sfp phosphopantetheinyl transferase (PPTase);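 further: the enzyme is Sfp with the accession as filed and its product quenches rhodamine fluorescence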;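 on largest response in the series, negative = inhibition: 0% = enzyme reaction without inhibitor and -100% = no enzyme wells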
Settings: Biochemical Sfp PPTase activity
Source text: Assay Submitter: Michael Burkart, University of California, San Diego
Screening Center PI: Austin, C.P.
Screening Center: NIH Chemical Genomics Center [NCGC]
The covalent attachment of a phosphopantetheinyl (4'-PP) arm to a variety of synthases and other proteins is a key posttranslational protein modification. The 4'-PP is installed on the proteins post-translationally from coenzyme A (CoA) on a conserved serine residue by action of phosphopantetheinyl transferase (PPTase) enzymes. Phosphopantetheinylation is essential for synthase activity, and removal of the PPTase gene precludes natural product synthesis in microorganisms, or in the case of fatty acid biosynthesis, renders the organism unviable. PPTase enzymes belong to a distinct structural superfamily. Within bacteria, these enzymes are grouped into two classes based upon primary structure, the AcpS-Type and Sfp-Type PPTases.
Sfp-type PPTases, corresponding to an activator of surfactin production in Bacillus subtilis, are responsible for modifying type I polyketide and nonribosomal peptide synthases of prokaryotes. Sfp-type PPTases are responsible for the activation of a variety of pathogen-associated virulence factors. Among these compounds are toxins such as mycolactone from Mycobacterium ulcerans, siderophores such as vibriobactin from Vibrio cholerae or mycobactin from Mycobacterium tuberculosis, as well as the mycolic acids which form the waxy cell wall of Mycobacteria. The biosyntheses of these natural products are considered attractive targets for drug design.
In search of small molecule Sfp-PPTase inhibitors, a fluorescence quenching assay was developed for detection of Bacillus subtilis Sfp-PPTase enzymatic activity in a miniaturized high-throughput format. The consensus ybbr acceptor peptide […] was N-terminally labeled with Black Hole Quencher-2 (BHQ-2) and used in combination with rhodamine-labeled coenzyme A as a co-substrate.
Inhibition of Sfp-PPTase was detected by recording the fluorescence intensity change over a 30-minute reaction period at a 525 nm excitation and 598 nm emission. Reagents were supplied by Michael Burkart and Timothy Foley, University of California at San Diego.
This BioAssay deposition is for validation of the developed Sfp-PPtase assay.
Assay Buffer: 50 mM Hepes-Na pH 7.6, 10 mM MgCl2, 0.01% Nonidet P-40, and 0.01% BSA.
3 uL of Sfp-PPTase enzyme (final concentration 15 nM) and 1 uL of substrate mixture (final concentration for rhodamine-CoA and BHQ-2-YbbR 5 uM and 12.5 uM, respectively) dispensed in columns 1, 2, 5 - 48. Columns 1 and 2 used to generate neutral control (uninhibited reaction)
Three uL of reagents, consisting of buffer (in columns 3 and 4 as negative control) and Sfp-PPTase (in columns 1, 2, 5 - 48) were dispensed into 1,536-well Greiner black solid bottom plate. Compounds (23 nL) were transferred via Kalypsys pintool equipped with 1,536-pin array. The plate was incubated for 15 min at room temperature, followed by the addition of 1 uL substrate to start the reaction. The plate was then centrifuged at 1000 rpm for 15 seconds, and the fluorescence intensity recorded on a ViewLux High-throughput CCD imager (Perkin-Elmer) using standard BODIPY optics (525 nm excitation and 598 nm emission). The plate was then incubated for 30 minutes, and a second read on the ViewLux was performed. The fluorescence intensity difference over the 30-minute period was used to calculate the respective reaction rate for each well.
Potency means the concentration at half of the fitted maximal effect.

Point of comparison: `O=C(NCCc1ccc(Cl)cc1)c1cccc(N2CCCC2=O)c1`, largest response in the series, negative = inhibition 4.32%. Against it:
- Cc1ccc(NC(=O)CSc2nnc(CNC(=O)c3ccccc3F)o2)cc1Cl — higher, 12.4%
- CS(=O)(=O)n1nc(-c2ccco2)nc1N — higher, 23.7%
- Cn1cccc1-c1nc2ccccc2n1C — lower, 1.06%
- CC(CCc1ccccc1)NC(=O)c1cnc(Cl)c(Cl)c1 (stereo not drawn) — higher, 8.93%
- CCOC(=O)N1CCN(C(=O)C2CCN(c3ncnc4c3sc3cccc(F)c34)CC2)CC1 — lower, -3.49%
- Cc1onc(C(=O)NN)c1C(=O)N1CCN(C(c2ccccc2)c2ccccc2)CC1 — lower, 1.91%
- Clc1cccc(CN2COc3c(cc(Cl)c4cccnc34)C2)c1 — lower, -2.55%
- Oc1ccccc1CN1CCN(C(c2ccccc2)c2ccccc2)CC1 — lower, -13.4%
- O=C(c1ccc(Cn2cc([N+](=O)[O-])cn2)o1)N1CCCC1 — higher, 5.1%
- Cc1ccc(CS(=O)Cc2ccc(C(=O)N3CCOCC3)o2)cc1 (stereo not drawn) — higher, 9.75%
- O=C(Nc1ccnn1C1CCN(C/C=C/c2ccc(F)cc2)CC1)C1CCCC1 — lower, -2.59%
- O=C(c1ccc(F)cc1)N1CCCC(C(=O)N2CCCCC2)C1 (stereo not drawn) — lower, 1.26%
- CCOC(=O)c1ccccc1CN1C(=O)c2ccccc2S1(=O)=O — lower, -2.27%
- CCOC(=O)C1=C(C(=O)OCC)C(C(=O)OCC)N(S(=O)(=O)C(F)(F)F)c2ccccc21 (stereo not drawn) — higher, 6.6%
- CCc1cc(=O)oc2c(C)c(OCC(=O)NCCN3CCOCC3)ccc12 — higher, 9.5%
- CSCCC(NS(=O)(=O)c1ccc(C)cc1)C(=O)NCCc1c[nH]c2ccccc12 (stereo not drawn) — higher, 6.95%
- O/N=C(\C[n+]1ccccc1)c1ccc(Br)cc1 — lower, -2.63%
- COc1ccc(CNc2nc3c(c(=O)[nH]c(=O)n3C)n2Cc2ccccc2)cc1 — higher, 11.4%
- C=CCSc1nc2c(c(=O)[nH]c(=O)n2C)n1Cc1ccccc1 — higher, 9.86%
- CC1CCN(C(=O)C2CCN(S(=O)(=O)N3CCC4(CC3)OCCO4)CC2)CC1 — higher, 17.9%
- O=c1c([N+](=O)[O-])cc(C(F)(F)F)cn1Cc1cccc(Cl)c1 — lower, 3.19%
- O=C(/C=C/c1cccc([N+](=O)[O-])c1)N1CCN(Cc2ccccc2)CC1 — lower, 2.23%
- COc1cc(NC(=O)CN2C(=O)NC(C)(c3ccc(OC(F)F)cc3)C2=O)cc(OC)c1OC (stereo not drawn) — higher, 17.8%
- Cc1cccc(NC(=O)NC(=S)NC(=O)c2ccccc2)c1 — higher, 18.4%
- S=C(NCCc1ccccc1)N1CCCCC1 — higher, 5.57%
- COc1ccc([N+](=O)[O-])cc1NCC(=O)c1ccc(C)cc1 — lower, -11.6%
- Cc1cccc(C(=O)Nc2ccc(C(=O)N/N=C/c3cccc(C)n3)cc2)c1 — lower, -3.6%
- COc1cc(-c2nn3c(-c4cccc(C)c4)nnc3s2)cc(OC)c1OC — higher, 10.2%
- c1ccc(-c2cc(-c3nnc4sc(-c5ccccn5)nn34)[nH]n2)cc1 — lower, 0.622%
- C=CC1=C2C=C(C3CC3)N(C(CO)CO)C=C2C(=O)C(C)(OC(=O)c2ccco2)C1=O (stereo not drawn) — higher, 11.3%
- Cc1ccc(CNCc2ccc3c(c2)OCO3)c(C)c1 — lower, -14.4%
- CC(=O)Nc1ccc(NC(=O)CC2CCCC2)cc1 — lower, 1.03%
- O=C(c1c(F)cccc1Cl)N1CCN(c2ccccn2)CC1 — lower, 2.71%
- O=C(c1ccc2ccccc2n1)N1CCN(c2ccccc2Cl)CC1 — lower, -10.1%
- COc1ccc(C(=O)CCC(=O)Nc2ccc(Cl)cc2)cc1 — higher, 9.46%
- CCOC(=O)CSc1nc2sc3c(c2c(=O)[nH]1)CC(C)(C)OC3 — lower, -10.3%
- CCSc1nc2sc3c(c2c(=O)[nH]1)CC(C)(C)OC3 — lower, 1.72%

For `c1coc(-c2nc3nc4ccccc4n3nc2-c2ccco2)c1`, the Potency was 39.8 µM (active).
With `CCN1CCN(C(c2cccnc2)c2cc(Cl)c3cccnc3c2O)CC1` (stereo not drawn) the Potency was 39.8 µM (active).
For `CCOC(=O)N1CCN(C(c2cccnc2)c2ccc3cccnc3c2O)CC1` (stereo not drawn), the Potency was 20 µM (active).
In the case of `CCOC(=O)c1cc2n(c1N)-c1ccccc1C2=O`, the Potency is reported as 8.91 µM (active).
`Cn1c(=O)[nH]c(=O)c2c1[nH]c(=S)n2Cc1ccccc1` was tested, and the Potency was 44.7 µM (active).
With `O=[N+]([O-])/C=C/c1ccc2c(ccn2Cc2ccccc2)c1` the Potency was 25.1 µM (active).
With `Oc1cc2c(cc1O)CN(C(=S)NCCc1ccc(Cl)cc1)CCC2` the Potency was 56.2 µM (active) and 44.7 µM (active).
For `Fc1ccc(-c2ccc(-c3nn4c(-c5ccco5)nnc4s3)o2)cc1`, the Potency was 17.8 µM (active).
In the case of `O=C(c1c(Cl)cccc1Cl)N1CCN(c2cccc3[nH]ccc23)CC1`, the Potency is reported as 89.1 µM (active).
`CC/C(C)=N/Nc1nc2sc3c(c2c(=O)[nH]1)CC(C)(C)OC3` was tested, and the Potency was 39.8 µM (active).
